Bioassay records deposited in PubChem by National Center for Advancing Translational Sciences (NCATS).
TGFb SMAD3 inh: blocks TGF-b signaling | HepG2 CAGA-GFP TGF-b/SMAD3 reporter, GFP fluorescence, 18 h; TGF-beta stimulated, 500 pg/mL final | Potency, µM (titrated, usually from 46.1 µM), actives largely listed as inhibitors | hit rate 1.2% among 410,000 | AID 588855; further: nearly all actives have a fitted effect of over 65% in size
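Read-out: total well GFP (ex488/em500-530) summed from mean per-cell fluorescence. Cells: HEPG2 CAGA-GFP, 1% FBS DMEM, 18 h at 37 degrees C with 500 pg/mL final TGF-beta. Unstimulated wells served as the full-inhibition control; stimulated DMSO wells = 0%.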
IL-1B inflam inh: inflammasome signaling inhibition, IL-1 beta readout; THP-1 LPS/ATP IL-1B secretion, AlphaLISA, 16 h; hits give low values; activity change, % at 57.5 µM; hit rate 4.7% among 360,000; AID 743279; in the data active means activity change below about -50%; inconclusive means mostly about -30% to -49%
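THP-1 cells pretreated 1 hr with compounds (up to 57.5 uM final), then stimulated with LPS (250 ng/mL final) plus ATP (1.25 mM final); secreted IL-1B measured by AlphaLISA after 16 hr, decreased signal indicating inhibition.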
S-ASM inh: blocks human secretory acid sphingomyelinase | Potency, µM (top dose mostly 57.5 µM), hits mostly inhibitors | P17405 | hit rate 0.006% among 340,000 | placental ASM, HMU-PC fluorogenic substrate, 60 min
Target sequence (P17405 47-631 limits assumed): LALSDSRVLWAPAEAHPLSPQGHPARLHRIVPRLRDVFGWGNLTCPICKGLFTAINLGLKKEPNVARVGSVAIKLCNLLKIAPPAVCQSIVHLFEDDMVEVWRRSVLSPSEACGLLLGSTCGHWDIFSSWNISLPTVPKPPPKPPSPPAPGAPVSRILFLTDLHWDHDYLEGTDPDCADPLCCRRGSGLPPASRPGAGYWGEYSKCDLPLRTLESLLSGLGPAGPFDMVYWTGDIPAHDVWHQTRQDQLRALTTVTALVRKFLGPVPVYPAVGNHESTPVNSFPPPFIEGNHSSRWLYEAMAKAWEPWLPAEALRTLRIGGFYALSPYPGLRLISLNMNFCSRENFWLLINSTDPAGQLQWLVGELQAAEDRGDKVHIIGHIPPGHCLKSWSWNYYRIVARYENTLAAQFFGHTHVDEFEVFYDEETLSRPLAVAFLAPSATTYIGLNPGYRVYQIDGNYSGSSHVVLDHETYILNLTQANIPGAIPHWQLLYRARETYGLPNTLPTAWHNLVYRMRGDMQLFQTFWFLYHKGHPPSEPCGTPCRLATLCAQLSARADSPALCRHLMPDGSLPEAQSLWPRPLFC
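Fluorescence read-out (Ex 386 nm, Em 447 nm) after stopping the reaction at pH 10. Enzyme: ASM from human placenta; substrate HMU-PC0, 9 uM final; 60 min, 37 °C. Compound preincubation 10 min, ambient temperature.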
TDP1 cell noCPT: qHTS for Inhibitors of human tyrosyl-DNA phosphodiesterase 1 (TDP1): qHTS in cells in absence of CPT. DT40 Tdp1-/- hTDP1 cells, no CPT, ATP luminescence, 48 h. Potency, µM (series often up to 46.2 µM), hits mostly inhibitors. hit rate 15% among 420,000. AID 686978, 2013; further: nearly all actives have a fitted effect of over 55% in size
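Cells were dispensed at 400 per well, compounds added by pin tool, plates incubated ≥48 hr at 37 °C, then CellTiter-Glo added for 30 min at room temperature before luminescence reading. Line: DT40 Tdp1-/- complemented with hTDP1; camptothecin omitted.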
HepG2 tox-1: HepG2 cytotoxicity, counter-screen for TGF-b inhibitors | HepG2 CAGA-GFP viability, ATP luminescence, 18 h | Potency, µM (doses to about 46.1 µM), usual class: cytotoxic | hit rate 0.76% among 410,000
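HepG2 CAGA-GFP cells (1000/well, DMEM with 1% FBS) received compound, then TGF-beta at 500 pg/mL final, and were incubated 18 hours at 37 degrees C. Viability was read by CellTiter-Glo luminescence. Media-only wells were set as complete cell-killing and DMSO as no toxicity.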
DT40 TDP1 CPT: growth inhibition of DT40 Tdp1-/-;hTDP1 cells with camptothecin (screen for TDP1 inhibitors). Potency, µM (series often up to 46.2 µM), most hits filed as inhibitors. AID 686979. chicken DT40 Tdp1-/-;hTDP1 cells + 20 nM CPT, ATP luminescence, 48 h. hit rate 12% among 420,000; further: nearly all actives have a fitted effect of over 55% in size
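Chicken DT40 Tdp1-/- cells complemented with human TDP1, 400 cells/well, exposed to compounds plus 20 nM camptothecin for at least 48 h at 37 C; viability read as ATP content by CellTiter-Glo luminescence.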
TGFb confirm: confirmation of TGF-b signaling inhibitors in HepG2 reporter cells. shares compounds with TGFb SMAD3 inh. HepG2 CAGA-GFP TGF-b reporter, GFP fluorescence, 18 h; cells stimulated with TGF-beta, 500 pg/mL. Potency, µM (titrated, usually from 46.1 µM), hits mostly inhibitors. hit rate 63% among 1,600. AID 720534; further: nearly all actives have a fitted effect of over 65% in size
HepG2 tox-2: counter-screen for TGF-b inhibitors: cytotoxicity in HepG2 cells; shares compounds with TGFb SMAD3 inh; HepG2 CAGA-GFP viability, ATP luminescence, 18 h; cells stimulated with TGF-beta, 500 pg/mL; Potency, µM (highest dose often 46.1 µM), actives largely listed as inhibitors; hit rate 27% among 1,600; AID 720535; further: nearly all actives have a fitted effect of over 70% in size
CCL64 TGFb inh: blocks TGF-b signaling in CCL64 reporter cells; shares compounds with TGFb SMAD3 inh; hit rate 41% among 1,600; CCL64 CAGA-GFP reporter, TGF-b stimulated, GFP fluorescence, 18 h; AID 720536; Potency, µM (highest dose often 46.1 µM), usual class: inhibitors; further: nearly all actives have a fitted effect of over 65% in size
TGFb COP inh: blocks TGF-b signaling in HepG2 COP reporter. shares compounds with TGFb SMAD3 inh. HepG2 COP-GFP TGF-b reporter, GFP fluorescence, 18 h; cells stimulated by added recombinant TGF-beta. Potency, µM (titrated, usually from 46.1 µM), hits mostly inhibitors. hit rate 3% among 1,600. AID 720537; further: nearly all actives have a fitted effect of over 70% in size
A number is an active result; – = inactive; ? = inconclusive; · = no result given. Sampled rows, rich in hits. Any-hit rate of the full collection: about 19%. Unless noted, the call rests on the fitted dose curve; in most records, active means well fitted curve in the direction sought with a large enough effect; inconclusive means small, poorly fitted or top-dose-only effect, or another doubt; inactive means no such curve, though single readings can be large; an effect the other way counts as inactive or inconclusive.

SMILES	TGFb SMAD3 inh	IL-1B inflam inh	S-ASM inh	TDP1 cell noCPT	HepG2 tox-1	DT40 TDP1 CPT	TGFb confirm	HepG2 tox-2	CCL64 TGFb inh	TGFb COP inh
COc1ccc(S(=O)(=O)N2CCCCCC2)cc1C(=O)N(C)Cc1ccc(Cl)cc1Cl	16µM	-56	–	?	–	?	18µM	–	?	–
C=CCC[C@H](Cc1ccc(F)cc1)C(=O)OC[C@@H](Cc1c[nH]c2ccccc12)NC(=O)[C@H](CC=C)CC(=O)N(CCO)Cc1ccccc1	11µM	?	–	?	–	18µM	12µM	?	18µM	–
COCCCNC(=O)COc1ccc2oc3c(c2c1)CCCC3	–	–	–	?	–	?	·	·	·	·
CSc1ncc(Cl)c(C(=O)Nc2c(C(=O)c3ccc(C)cc3)oc3ccccc23)n1	–	·	·	–	–	–	·	·	·	·
COc1ccc(C)cc1C(=O)CCC(=O)NCCc1ccc(S(N)(=O)=O)cc1	–	–	–	–	–	–	·	·	·	·
Cc1nc(SC(C)C(=O)NC2CCCC2)c2ccccc2n1 (stereo not drawn)	–	–	–	?	–	–	·	·	·	·
O=C(Nc1ccc(F)cc1F)c1ccc(-n2cccn2)nc1	–	–	–	?	–	?	·	·	·	·
CC(=O)/C(CN1CCCCC1)=N\O	–	–	–	–	–	–	·	·	·	·
C[C@@H]1CN([C@@H](C)CO)C(=O)c2cccc(NC(=O)Nc3ccc(F)cc3)c2O[C@@H]1CN(C)Cc1ccc(Oc2ccccc2)cc1	4µM	–	–	18µM	–	13µM	16µM	?	6.5µM	–
CCN(CC)c1ccc(-c2nc(-c3ccccc3C)no2)cc1[N+](=O)[O-]	–	·	·	?	–	?	·	·	·	·
COc1ccccc1N1CCN(CCn2c(=O)c3c(c4ccccc4n3C)n(C)c2=O)CC1	·	·	·	–	·	–	·	·	·	·
O=C(NCC(c1cccs1)N1CCOCC1)c1cc([N+](=O)[O-])ccc1Cl (stereo not drawn)	–	–	–	–	–	–	·	·	·	·
COc1cccc(NC(=O)CSc2ncnc3c2oc2ccccc23)c1	–	–	–	?	–	?	·	·	·	·
C[C@@H]1CCCCO[C@H](CN(C)Cc2ccc(Cl)c(Cl)c2)[C@H](C)CN([C@@H](C)CO)C(=O)c2cc(NC(=O)Nc3ccc(F)cc3)ccc2O1	10µM	?	·	5.8µM	–	9.2µM	5.8µM	?	5.8µM	–
Clc1ccc2nc(-c3cccc(Br)c3)c(Cc3ccsc3)n2c1	10µM	–	·	–	–	–	?	?	?	–
Cc1cc(C)nc(/N=C(\N)Nc2ccc(SC(F)F)cc2)n1	8.91µM	–	–	11.6µM	–	13µM	–	?	?	–
O=C(c1cccnc1Cl)N1CCOCC1	–	–	–	–	–	?	·	·	·	·
CCOc1ccc(NC(=O)c2cnc3sc(N4CCOCC4)nn3c2=O)cc1	–	·	·	–	–	–	·	·	·	·
COC(=O)C[C@@H]1C=C[C@H](NC(=O)Nc2ccc(OC)cc2)[C@@H](CO)O1	·	–	·	–	·	–	·	·	·	·
CCC(C)NC(=O)CSc1nnc(-c2ccncc2)n1-c1ccc(OC)cc1 (stereo not drawn)	–	–	–	–	–	–	·	·	·	·
CN(C)S(=O)(=O)N1CCc2ccc(NC(=O)c3ccc(C(F)(F)F)cc3)cc2C1	?	?	–	23µM	–	16µM	–	?	–	–
CC(O)CNc1ncnc2nc[nH]c12 (stereo not drawn)	–	–	–	–	–	–	·	·	·	·
COc1ccc(OC)c(N2C(N)=NC(N)=NC23CCCC3)c1	–	–	–	–	–	–	·	·	·	·
CCOc1ccc(C(CN2CCOCC2)C(C)=O)cc1OC (stereo not drawn)	2.5µM	-117	·	4.1µM	–	4.1µM	?	16µM	16µM	?
CCc1ccc(-n2nc(C)c3c(C(=O)Nc4cc(C)ccc4C)cc(C)nc32)cc1	–	·	·	?	–	?	·	·	·	·
SMILES	TGFb SMAD3 inh	IL-1B inflam inh	S-ASM inh	TDP1 cell noCPT	HepG2 tox-1	DT40 TDP1 CPT	TGFb confirm	HepG2 tox-2	CCL64 TGFb inh	TGFb COP inh
O=C(O)c1ccc(/C=C2\COc3ccccc3C2=O)cc1	14.1µM	-105.0	–	18.4µM	–	?	16.4µM	16.4µM	–	–
Cc1cccc(N=C2NN=C(c3ccc4c(c3)OCCO4)CS2)c1	–	–	–	–	–	–	·	·	·	·
CC1CN(C(=O)COC(=O)/C=C/c2ccc(C(F)(F)F)cc2)CC(C)O1 (stereo not drawn)	–	–	–	–	–	–	·	·	·	·
COc1ccc(NC(=S)N2CCC(C(=O)c3ccc(F)cc3)CC2)cc1	?	–	–	–	–	?	·	·	·	·
CC(C)OC(=O)CCC(=O)Nc1ccc(F)cc1	–	–	–	–	–	–	·	·	·	·
Nc1cc2nn(-c3ccccc3)nc2cc1Cl	2.2µM	–	–	–	–	–	3.3µM	1.8µM	–	–
Cc1ccc(CN=C(N)Nc2nc(C)cc(C)n2)cc1	15.8µM	-52.1	–	3.26µM	–	6.51µM	14.6µM	?	?	–
O=C1N[C@@H](Cc2ccccc2)COC(=O)[C@@H](Cc2ccc(F)cc2)CC/C=C/C[C@@H]1CC(=O)N(CCO)Cc1ccccc1	22.4µM	–	–	?	–	?	16.4µM	–	23.1µM	–
COc1cc(/C=C2\COC/C(=C\c3cc(OC)c(OC)c(OC)c3)C2=O)cc(OC)c1OC	0.631µM	-98.7	–	0.581µM	3.55µM	1.16µM	1.3µM	1.3µM	1.3µM	–
Cc1ccc(SC2=C(N(C)C)C(=O)c3ccccc3C2=O)cc1	10µM	-63.9	–	5.17µM	–	4.61µM	?	–	20.6µM	–
COc1ccc(S(N)(=O)=O)cc1C(=O)OCC(=O)Nc1ncc(Cl)c(C)c1Cl	–	–	–	–	–	–	·	·	·	·
